The record followed here is PubChem BioAssay (Tox21).

Inconclusive results are not listed. Where a call stands in place of a potency, no number is given. Active and inactive are the calls of the source. Calls come from the whole dose curve; as a rule, active = well fitted inhibition curve with a large enough effect in the signal ratio in the repeat runs (not every such curve was filed as active); inconclusive = weak or mixed curves, or effect the other way; inactive = no such curve, though single readings can be large or run the other way; the % refers to the signal ratio.

The target of this experiment is Peroxisome proliferator-activated receptor delta (Homo sapiens) (UniProt Q03181). The experiment can be described thus: qHTS assay to identify small molecule antagonists of the peroxisome proliferator-activated receptor delta (PPARd) signaling pathway (AID 743215).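 Note: cells stimulated with agonist L165041 at 300 nM final during compound exposure.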 The conditions noted are these: HEK293H PPARd-UAS-bla, beta-lactamase FRET ratio, antagonist, 17 h; series mostly up to 62 µM. An excerpt: U.S. Tox21 Program National Center for Advancing Translational Sciences [NCATS] NIH Chemical Genomics Center [NCGC] U.S. Environmental Protection Agency [EPA] National Institutes of Environmental Health Sciences [NIEHS] National Toxicology Program [NTP] U.S. Food and Drug Administration [FDA] Tox21 Assay Overview: The peroxisome proliferator-activated receptors (PPARs) are lipid-activated transcription factors of the nuclear receptor superfamily with three distinct subtypes namely PPAR alpha, PPAR delta (PPARd) and PPAR gamma. All these subtypes heterodimerizes with Retinoid X receptor (RXR) and have different physiological functions. […] To identify the compounds that inhibit PPAR-delta signaling, GeneBLAzer PPAR delta UAS-bla HEK293H cell line (Invitrogen, Carlsbad, CA, USA) containing a beta-lactamase reporter gene under the control of an Upstream Activator Sequence (UAS) was used to screen the Tox21 compound library.
Sequence of Peroxisome proliferator-activated receptor delta (Homo sapiens) (Q03181 whole entry, looked up): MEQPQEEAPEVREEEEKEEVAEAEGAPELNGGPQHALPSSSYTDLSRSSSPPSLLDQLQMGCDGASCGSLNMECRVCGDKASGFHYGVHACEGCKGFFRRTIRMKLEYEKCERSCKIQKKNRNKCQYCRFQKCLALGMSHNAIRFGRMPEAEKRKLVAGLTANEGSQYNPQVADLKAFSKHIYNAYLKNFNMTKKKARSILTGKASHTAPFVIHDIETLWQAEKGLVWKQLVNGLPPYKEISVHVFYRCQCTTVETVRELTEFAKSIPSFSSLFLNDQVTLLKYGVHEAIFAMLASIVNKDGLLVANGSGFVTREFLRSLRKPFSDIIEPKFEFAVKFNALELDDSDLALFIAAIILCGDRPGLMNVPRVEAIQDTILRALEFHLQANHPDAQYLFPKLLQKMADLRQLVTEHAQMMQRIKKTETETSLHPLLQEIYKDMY
Tox21 Assay Protocol Summary: PPARd-bla cells were dispensed at 3000 cells/5uL/well in 1536-well black wall/clear bottom plates using a Multidrop Combi (Thermo Fisher Scientific, Waltham, MA) dispenser. After the assay plates were incubated at 37 C and 5% CO2 for 5 h, 23 nL of compounds dissolved in DMSO, positive controls or DMSO only was transferred to the assay plate by a Pintool station (Kalypsys, San Diego, CA), followed by addition of 1ul L165041 (300 nM, final concentration in the wells). The assay plates were incubated at 37 C for 17 h, and then 1 uL of LiveBLAzerTM B/G FRET substrate was added using a Bioraptr Flying Reagent Dispenser (FRD) workstation (Beckman Coulter, Indianapolis, IN, USA). The assay plates were incubated at room temperature for 2 h and fluorescence intensity was measured by an Envision plate reader (PerkinElmer, Shelton, CT).
On the technique in general: qHTS replaces the single test concentration by a dilution series.
In the case of `CCCCC(CC)CO` (stereo not given), the Potency entry is “inactive”. With `CC[C@H](C)C(=O)O[C@H]1C[C@@H](C)C=C2C=C[C@H](C)[C@H](CC[C@@H]3C[C@@H](O)CC(=O)O3)[C@H]21` the entry was “inactive”. With `CC(C)(N)CO` the entry was “inactive”; with `CC(=O)CC(=O)Nc1ccccc1`, “inactive”; with `CC1=C(C)S(=O)(=O)CCS1(=O)=O`, “inactive”. In the case of `c1ccc(OCCOc2ccccc2)cc1`, the Potency entry is “inactive”. As for `COc1ccc(Cl)cc1C(=O)NCCc1ccc(S(=O)(=O)NC(=O)NC2CCCCC2)cc1`, the entry is “inactive”. As for `CCCCN(CCCC)CCCC`, the Potency entry is “inactive”. With `C#CCN(C)Cc1ccccc1` the entry was “inactive”. On to `O=P(OC(CCl)CCl)(OC(CCl)CCl)OC(CCl)CCl`, for which the Potency entry was “inactive”. With `O=C(O)c1ccccc1C(c1ccc(O)cc1)c1ccc(O)cc1` the entry was “inactive”; with `FC(F)(F)c1ccc(Cl)c(Cl)c1`, “inactive”; with `CCCCCC/C(C=O)=C\c1ccccc1`, “inactive”. Turning to `CCc1cccc(C)c1N`, the Potency entry is “inactive”. With `CC(O)COCC(C)O` (stereo not given) the entry was “inactive”; with `O=C(O)[C@H](O)[C@@H](O)[C@H](O)[C@H](O)CO`, “inactive”. For `Nc1ccccc1[N+](=O)[O-]`, the Potency result was “inactive”. With `O=c1[nH]c(=O)n([C@H]2CCCO2)cc1F` the entry was “inactive”.

`OC[C@H]1O[C@@](CO)(O[C@H]2O[C@H](CO)[C@@H](O)[C@H](O)[C@H]2O)[C@@H](O)[C@@H]1O`: the Potency result is “inactive”. For `COc1ccc(NC(C)=O)cc1N`, the Potency result was “inactive”.

Take `O=C(O)c1ccc(C(=O)O)cc1`: the Potency result was “inactive”. `C[Si](O[Si](C)(C)C)O[Si](C)(C)C`: the Potency result is “inactive”.

Take `O=C(O)CCCCCCCCCCC(=O)O`: the Potency entry was “inactive”. As for `CC(=O)c1ccccc1`, the entry is “inactive”. With `O=S1(=O)CC=CC1` the entry was “inactive”; with `c1ccc2c(c1)ccc1ccccc12`, “inactive”. With `N[C@@H](Cc1cc(I)c(Oc2cc(I)c(O)c(I)c2)c(I)c1)C(=O)O` the entry was “inactive”; with `c1c[nH]cn1`, “inactive”; with `O=C(O)c1cc(=O)c2c(OCC(O)COc3cccc4oc(C(=O)O)cc(=O)c34)cccc2o1`, “inactive”. `CCCCCCCCCCCCCCCO`: the Potency result is “inactive”.

For `CC(C)(C)[C@@H](O)[C@@H](Cc1ccc(Cl)cc1)n1cncn1`, the Potency result is “inactive”. With `CCCCC(CC)COC(=O)C(C#N)=C(c1ccccc1)c1ccccc1` (stereo not given) the entry was “inactive”; with `C=C(C)C(=O)O[C@H]1C[C@@H]2CC[C@@]1(C)C2(C)C`, “inactive”; with `Nc1cc([N+](=O)[O-])ccc1O`, “inactive”.

On to `C[C@H]1C[C@H]2[C@@H]3CCC4=CC(=O)C=C[C@]4(C)[C@@]3(F)[C@@H](O)C[C@]2(C)[C@@]1(O)C(=O)CO`, for which the Potency result was “inactive”. With `OCC(CO)(CBr)CBr` the entry was “inactive”. With `COc1ccc(Nc2ccccc2)c(C)c1` the entry was “inactive”. With `CCCCCC1=CCCC1=O` the entry was “inactive”. Turning to `CC(=O)OCC(=O)[C@@]12N=C(C)O[C@@H]1C[C@H]1[C@@H]3CCC4=CC(=O)C=C[C@]4(C)[C@H]3[C@@H](O)C[C@@]12C`, the Potency result is “inactive”. As for `C[C@H]1C[C@@H]2[C@H]([C@@H](O)C[C@@]3(C)[C@H]2CC[C@]3(O)C(=O)CO)[C@@]2(C)C=CC(=O)C=C12`, the entry is “inactive”.
